About 79,000 compounds went through this panel and 15% of them were active in at least one assay; those are over-represented in the sample as a whole. The source made the active and inactive calls. Rule as the data show it: active = growth inhibition above about 70%; inactive = the rest.
How the values were obtained:
[1] = NCI Yeast Anticancer Drug Screen. Data for the wt1 strain (AID 149);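 also: 0% = growth of vehicle-treated wt1 cultures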; details: S. cerevisiae wt1 strain (SPY 50644) growth inhibition, hits give high values
How it was run: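 Using yeast strain wt1, compound-induced growth inhibition was determined against vehicle-treated cultures.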

[2] = NCI Yeast Anticancer Drug Screen. Data for the rad50EPP+ strain (AID 151);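 also: 0% = growth of vehicle-treated control cultures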; details: S. cerevisiae rad50 mutant strain, hits give high values
How it was run: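 Growth inhibition read against vehicle controls in rad50EPP+ yeast, a strain altered in DNA damage repair, after compound exposure.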

[3] = NCI Yeast Anticancer Drug Screen. Data for the mgt1 strain (AID 153); details: S. cerevisiae mgt1 mutant growth inhibition, hits give high values
How it was run: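 mgt1 yeast grown with test compound; read-out is growth inhibition versus vehicle-treated cultures.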

[4] = NCI Yeast Anticancer Drug Screen. Data for the rad50 strain (AID 155);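 also: 0% = growth of vehicle-only cultures of the same strain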; details: S. cerevisiae rad50 strain growth inhibition, hits give high values
How it was run: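 Relative growth inhibition (compound vs vehicle) was measured in yeast with a defined repair-gene alteration.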

[5] = NCI Yeast Anticancer Drug Screen. Data for the mec2-1 strain (AID 157); details: S. cerevisiae mec2-1 strain, hits give high values
How it was run: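 Yeast mec2-1 mutant treated with compound. Readout: growth inhibition vs vehicle controls.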

[6] = NCI Yeast Anticancer Drug Screen. Data for the sgs1 mgt1 strain (AID 161);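 also: 0% = growth of cultures given vehicle only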; details: S. cerevisiae sgs1 mgt1 strain, hits give high values
How it was run: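 Genetically altered yeast, compound exposure, growth inhibition relative to vehicle.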

[7] = NCI Yeast Anticancer Drug Screen. Data for the CLN2oe strain (AID 163);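 also: 0% = growth of vehicle-only control cultures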; details: S. cerevisiae CLN2oe strain, hits give high values
How it was run: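 Read-out: yeast growth inhibition, expressed relative to vehicle-only controls. The strain bears an engineered cell-cycle alteration.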

[8] = NCI Yeast Anticancer Drug Screen. Data for the cln2 rad14 strain (AID 165);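 also: 0% = growth equal to vehicle treated cultures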; details: S. cerevisiae cln2 rad14 strain, hits give high values
How it was run: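 cln2 rad14 yeast strain; compound exposure; growth inhibition read vs vehicle controls.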

[9] = NCI Yeast Anticancer Drug Screen. Data for the bub3 strain (AID 167); details: S. cerevisiae bub3 mutant strain, hits give high values
How it was run: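 Screening used yeast with an engineered genetic alteration affecting cell cycle control. Compound-exposed cultures were compared with vehicle cultures, and reduced growth was taken as inhibition.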

[10] = NCI Yeast Anticancer Drug Screen. Data for the wt2 strain (AID 169);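 also: 0% = growth of vehicle-treated yeast cultures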; details: S. cerevisiae wt2 strain growth inhibition, hits give high values
How it was run: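 Read-out: growth inhibition versus vehicle-treated control cultures after compound exposure of the yeast strain.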

[11] = NCI Yeast Anticancer Drug Screen. Data for the mlh1 strain (AID 171);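 also: 0% = growth of vehicle-treated control cultures of the same strain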; details: S. cerevisiae mlh1 strain growth inhibition, hits give high values
How it was run: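 Read-out: growth inhibition versus vehicle controls. Strain: engineered yeast with a defined DNA repair or cell cycle defect, compound-treated.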

[12] = NCI Yeast Anticancer Drug Screen. Data for the sgs1 strain (AID 173);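 also: 0% = growth of vehicle-only control cultures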; details: S. cerevisiae sgs1 mutant, hits give high values
How it was run: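 Read-out: yeast growth inhibition relative to vehicle controls, following compound exposure of a strain with a defined DNA repair/cell cycle alteration.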

[13] = NCI Yeast Anticancer Drug Screen. Data for the mlh1 rad18 strain (AID 175); details: S. cerevisiae mlh1 rad18 strain growth inhibition, hits give high values
How it was run: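 Yeast w/ defined DNA-repair lesions; compound exposure; growth vs vehicle controls → % inhibition.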

[14] = NCI Yeast Anticancer Drug Screen. Data for the rad18 strain (AID 177); details: S. cerevisiae rad18 mutant growth inhibition, hits give high values
How it was run: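 Readout: growth inhibition vs vehicle controls. Cells: genetically altered yeast strain, DNA repair defect.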

[15] = at 5.0 µM (retest, dose inferred, filed as 0.5)
[16] = at 50.0 µM (retest, dose inferred, filed as 5.0)

Measured: growth inhibition

COc1cc(N)ccc1Nc1c2ccccc2nc2ccccc12
inactive: [1]; at 1.2 µM -17% | [1]; at 3.7 µM -16% | [1]; at 11.0 µM -19% | [1]; at 33.0 µM -17% | [1]; at 100.0 µM 69% | [2]; at 1.2 µM -9% | [2]; at 3.7 µM -11% | [2]; at 11.0 µM 10% | [2]; at 33.0 µM 59% | [3]; at 1.2 µM 2% | [3]; at 3.7 µM 25% | [3]; at 11.0 µM 32% | [3]; at 33.0 µM 51% | [4]; at 1.2 µM 6% | [4]; at 3.7 µM 32% | [4]; at 50.0 µM 36.3% | [5]; at 1.2 µM -45% | [5]; at 3.7 µM -30% | [5]; [15] 20% | [5]; at 11.0 µM -27% | [5]; at 33.0 µM 2% | [5]; at 50.0 µM 42.4% | [6]; [15] 58% | [7]; at 1.2 µM 29% | [7]; at 3.7 µM 11% | [7]; at 11.0 µM 6% | [7]; at 33.0 µM 29% | [8]; [15] 40% | [9]; at 1.2 µM 8% | [9]; at 3.7 µM 15% | [9]; [15] 42% | [9]; at 11.0 µM 14% | [9]; at 33.0 µM 28% | [9]; at 50.0 µM 63% | [10]; at 1.2 µM 6% | [10]; at 3.7 µM 9% | [10]; at 11.0 µM 9% | [10]; at 33.0 µM 31% | [11]; at 1.2 µM -24% | [11]; at 3.7 µM -15% | [11]; at 11.0 µM -16% | [11]; at 33.0 µM 11% | [12]; at 1.2 µM -16% | [12]; at 3.7 µM 1% | [12]; at 11.0 µM -4% | [12]; at 33.0 µM 36% | [13]; at 50.0 µM 65.7% | [14]; at 1.2 µM -2% | [14]; at 3.7 µM -11% | [14]; at 11.0 µM -4% | [14]; at 33.0 µM 7%
active: [2]; at 100.0 µM 88% | [3]; at 100.0 µM 89% | [4]; [15] 90% | [4]; at 11.0 µM 74% | [4]; at 33.0 µM 89% | [4]; [16] 95% | [4]; at 100.0 µM 91% | [5]; [16] 92% | [5]; at 100.0 µM 84% | [6]; [16] 97% | [6]; at 50.0 µM 84.9% | [7]; at 100.0 µM 81% | [8]; [16] 83% | [8]; at 50.0 µM 80.8% | [9]; [16] 86% | [9]; at 100.0 µM 85% | [10]; at 100.0 µM 86% | [11]; at 100.0 µM 80% | [12]; at 100.0 µM 92% | [13]; [15] 81% | [13]; [16] 94% | [14]; at 100.0 µM 82%
